# The list is not random: actives were taken first. Their share in the collection is about 18%.
# TDP1 cell noCPT – qHTS for Inhibitors of human tyrosyl-DNA phosphodiesterase 1 (TDP1): qHTS in cells in absence of CPT. Potency, µM (doses to about 46.2 µM), without a hit: at the highest dose activity change, negative = growth inhibition, actives largely listed as inhibitors. DT40 Tdp1-/- hTDP1 cells, no CPT, ATP luminescence, 48 h. 420,000 tested, 15% active; further: potency means the concentration at half of the fitted maximal effect; nearly all actives have a fitted effect of over 55% in size
#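 Seeded 400 DT40-hTDP1 cells/well (vehicle DMSO, no 20 nM CPT); pinned compounds; ≥48 hr at 37 °C; CellTiter-Glo luminescence as viability measure.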
# TDP1 cell CPT – qHTS for Inhibitors of human tyrosyl-DNA phosphodiesterase 1 (TDP1): qHTS in cells in presence of CPT; 420,000 tested, 12% active; Potency, µM (series often up to 46.2 µM), without a hit: at the highest dose activity change, negative = growth inhibition, hits mostly inhibitors; chicken DT40 Tdp1-/-;hTDP1 cells + 20 nM CPT, ATP luminescence, 48 h; further: potency means the concentration at half of the fitted maximal effect; nearly all actives have a fitted effect of over 55% in size
#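 Chicken DT40 Tdp1-/- cells complemented with human TDP1, 400 cells/well, exposed to compounds plus 20 nM camptothecin for at least 48 h at 37 C; viability read as ATP content by CellTiter-Glo luminescence.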
# TDP1 inh – qHTS Assay for Inhibitors of Tyrosyl-DNA Phosphodiesterase (TDP1); Tyrosyl-DNA phosphodiesterase 1 (Homo sapiens), Q9NUW8; recombinant TDP1, AlphaScreen DNA substrate cleavage; AID 485290, 2010; 350,000 tested, 0.28% active; Potency, µM (top dose mostly 130 µM), for the others: at the top dose activity change, negative = inhibition, hits mostly inhibitors; further: potency means the concentration at half of the fitted maximal effect; nearly all actives have a fitted effect of over 40% in size
#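 Recombinant human Tdp1 (E. coli-expressed, 1 nM final) preincubated with compounds 15 min at room temperature, then 5'-biotin/3'-phosphotyrosine-FITC DNA substrate (15 nM final) added for 5 min. AlphaScreen beads (10 ug/ml final) added 10 min; cleavage lowers signal.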
# Six1-Eya2 blk – qHTS Assay for Inhibitors of the Six1/Eya2 Interaction; Homeobox protein SIX1 (Homo sapiens) + Protein phosphatase EYA2 (Homo sapiens), …; AlphaScreen GST-Six1/His-Eya2 binding, biochemical; stronger effect = lower value; activity change, % (concentration not given with the values); 360,000 tested, 0.56% active; AID 651725, 2012; in the data active means activity change below about -65%; inconclusive means mostly about -30% to -63%
# Target sequence (O00167 whole entry, looked up): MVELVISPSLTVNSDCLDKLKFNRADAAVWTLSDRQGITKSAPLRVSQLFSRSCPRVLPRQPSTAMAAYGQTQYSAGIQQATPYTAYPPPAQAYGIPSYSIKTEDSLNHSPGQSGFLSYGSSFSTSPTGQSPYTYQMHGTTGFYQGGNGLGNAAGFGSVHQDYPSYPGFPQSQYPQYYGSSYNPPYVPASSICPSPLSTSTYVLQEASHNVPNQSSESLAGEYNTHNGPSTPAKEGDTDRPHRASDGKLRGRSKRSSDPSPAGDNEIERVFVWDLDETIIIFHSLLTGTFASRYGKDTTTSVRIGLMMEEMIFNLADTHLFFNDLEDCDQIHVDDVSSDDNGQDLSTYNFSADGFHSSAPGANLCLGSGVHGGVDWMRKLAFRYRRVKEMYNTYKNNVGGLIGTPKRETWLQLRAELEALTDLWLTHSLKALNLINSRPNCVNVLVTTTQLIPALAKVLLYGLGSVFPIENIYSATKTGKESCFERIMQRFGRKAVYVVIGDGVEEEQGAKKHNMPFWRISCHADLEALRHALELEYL
# Target sequence (Q15475 whole entry, looked up): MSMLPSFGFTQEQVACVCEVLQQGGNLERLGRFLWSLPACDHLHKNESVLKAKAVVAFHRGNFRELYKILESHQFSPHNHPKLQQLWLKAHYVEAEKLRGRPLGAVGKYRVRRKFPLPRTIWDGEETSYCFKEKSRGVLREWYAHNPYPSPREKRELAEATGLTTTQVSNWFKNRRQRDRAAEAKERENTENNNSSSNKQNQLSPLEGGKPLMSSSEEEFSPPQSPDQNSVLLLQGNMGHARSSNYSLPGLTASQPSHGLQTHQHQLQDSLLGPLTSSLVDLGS
#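 AlphaScreen luminescence read after one hour at 37 °C in darkness. Pin-transferred compounds met GST-Six1 and His-Eya2 protein (5X stock 250 nM/500 nM) plus glutathione donor and Ni-chelate acceptor beads (5X, 50 ug/mL).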
# IL-1B inflam inh – qHTS for Inhibitors of Inflammasome Signaling: IL-1-beta AlphaLISA Primary Screen | 360,000 tested, 4.7% active | AID 743279, 2014 | THP-1 LPS/ATP IL-1B secretion, AlphaLISA, 16 h; stronger effect = lower value | activity change, % at 57.5 µM; in the data active means activity change below about -50%; inconclusive means mostly about -30% to -49%
#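 Secreted IL-1B measured by AlphaLISA bead assay after 16 h compound exposure of THP-1 cells; compounds (final up to 57.5 uM) added 1 h before LPS (250 ng/mL) and ATP (1.25 mM) stimulation; lower signal means less secretion.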
# CtBP-E1A inh – qHTS Assay for Inhibitors of the CtBP/E1A Interaction; activity change, % (concentration not given with the values); AID 651724, 2012; CtBP / adenovirus E1A interaction (AlphaScreen); AlphaScreen GST-E1A/His-CtBP binding, 1536-well; stronger effect = lower value; 340,000 tested, 0.49% active; in the data active means activity change below about -65%; inconclusive means mostly about -30% to -63%
#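 Homogeneous bead-based format: GST-tagged E1A captured on glutathione donor beads, His-tagged CtBP on nickel acceptor beads; compounds precede bead addition by 2 h at 37 °C.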
# * = called active by the depositor; ? = inconclusive; . = no result given; [ ] = another dose, or the depositor's remark. Unless noted, the call rests on the fitted dose curve; in most records, active means well fitted curve in the direction sought with a large enough effect; inconclusive means small, poorly fitted or top-dose-only effect, or another doubt; inactive means no such curve, though single readings can be large; an effect the other way counts as inactive or inconclusive. On the % scale 0 is the no-effect control and ±100 the full control effect.
SMILES,TDP1 cell noCPT,TDP1 cell CPT,TDP1 inh,Six1-Eya2 blk,IL-1B inflam inh,CtBP-E1A inh
O=C(c1cnccn1)N1CCC2(CC1)CCN(c1ccncc1)CC2,-28%,-4%,.,.,.,.
CCc1c(C)nc(SCc2nc(-c3ccccc3C)no2)[nH]c1=O,?,?,3%,.,.,.
Cc1ccc(O)c(NC(=O)CCC2CCCCC2)c1,?,-22%,1%,-4,?,4
Cc1cccc(NC(=O)CSc2nc(=O)n(Cc3ccco3)c3c2CCC3)c1C,?,-23%,5%,.,.,.
Nn1c(Cc2ccccc2F)nnc1SCCOc1ccc(Cl)cc1,-2%,-24%,2%,3,-16,-12
O=C(NCCc1c[nH]c2ccccc12)C(=O)NCC1OCCCN1S(=O)(=O)c1ccc(F)cc1 (centres undefined),?,18µM*,5%,-10,0,-23
CCCCCCN1C[C@H](O)[C@@H](n2cc(-c3ccc(F)cc3)nn2)C[C@@H]1c1ccc(C)cc1,23µM*,?,.,-1,-18,2
Cc1cccc(NC(=O)C2CCN(S(=O)(=O)c3ccc4c(c3)OCCCO4)CC2)n1,21µM*,?,1%,-4,-12,0
Cc1ccccc1C(=O)N1CCc2c([nH]c3ccccc23)C1C(F)(F)F (centres undefined),?,?,5%,2,-55*,5
COc1ccc(NC(=O)Nc2cc(C(=O)NCc3ccc(C)cc3)ccc2N2CCCC2)cc1,-9%,-10%,-1%,.,.,.
COc1cc(Cc2cc(OC)c(O)c(OC)c2)cc(OC)c1O,21µM*,16µM*,.,-5,-1,0
Fc1ccccc1-c1nc(-c2ccc(Br)o2)no1,1%,4%,.,-4,9,22
Cc1cc(C(=O)COc2ccc(C#N)cc2)c(C)n1CC1CCCO1 (centres undefined),13µM*,29µM*,5%,-12,-6,-10
O=S(=O)(/N=C(\c1ccccc1)N1CCOCC1)c1cccs1,6%,5%,0%,5,6,6
CCC(C)NC(=O)CCc1c(C)nc2c(c(C)nn2-c2ccc(C)cc2)c1C (centres undefined),7.3µM*,15µM*,5%,.,.,.
COc1ccc(CN2CCN(Cc3c[nH]c4ccccc34)CC2CCO)c(F)c1 (centres undefined),8.2µM*,4.6µM*,5%,-9,?,-3
CCCCn1c2ccc(C)cc2c2nnc(SCCN3CCCCC3)nc21,21µM*,?,.,-5,-78*,-8
Cc1cccc(N=Nc2c(N)n[nH]c2N)c1,4%,-1%,8%,-3,-25,.
Cc1onc(-c2ccccc2)c1C(=O)N1CCC(C)(C(=O)NS(=O)(=O)C2CC2)C1 (centres undefined),17%,11%,.,-2,16,5
CN(C)S(=O)(=O)c1cccc(C(=O)Nc2cc(Cl)ccc2O)c1,?,?,0%,?,-13,-18
O=C(/C=C/c1ccco1)NC(=S)Nc1ccc(N2CCCC2)cc1,15µM*,23µM*,14%,?,-16,-21
C/C(=C\C(=O)c1ncc(C(F)(F)F)cc1Cl)N(C)C,10%,1%,5%,0,3,2
COc1ccc(C(=O)Nc2ccc(N3CCN(Cc4ccccc4)CC3)cc2)cc1,-17%,-14%,-8%,4,24,8
COc1ccc(N2CCN(C(=O)c3cccc(S(=O)(=O)N4CCCc5ccccc54)c3)CC2)cc1,?,?,3%,-28,2,.
Cc1ccc(CNC(=O)c2ccc(-n3cccc3)cc2)cc1,-11%,-13%,13µM*,?,27,6
SMILES,TDP1 cell noCPT,TDP1 cell CPT,TDP1 inh,Six1-Eya2 blk,IL-1B inflam inh,CtBP-E1A inh
O=C(COc1ccc(S(=O)(=O)N2CCOCC2)cc1)N1CCc2ccccc2C1,?,?,.,-1,-8,.
CO/N=C(\C(=O)N[C@@H]1C(=O)N2C(C(=O)O)=C(CSc3cnns3)CS[C@H]12)c1csc(N)n1,-11%,2%,.,.,.,.
O=C1COc2cc(ccc2[N+](=O)[O-])Oc2ccc(cc2Cl)C(=O)CCCCO1,-28%,?,3%,-6,-2,.
O=C(CSc1nnc(C2COc3ccccc3O2)o1)N1CCCCC1 (centres undefined),-9%,-8%,4%,3,-4,-2
CCOC(=O)Cc1c(C)[nH]n(-c2ccccc2)c1=O,-3%,-6%,0%,4,?,-3
O=C(Nc1cccc(-c2csc(Nc3ccc(Cl)cc3)n2)c1)c1cccc(C(F)(F)F)c1,21µM*,?,5%,1,?,-6
CC1CCN(c2nc3c(S(=O)(=O)c4ccccc4)nnn3c3ccc(Cl)cc23)CC1,18µM*,16µM*,4%,.,.,.
CCCNC(=O)C1CCN(Cc2cc3ccccc3n2Cc2ccccc2)CC1,18µM*,?,5%,.,.,.
CC(=O)N(C)c1cc([N+](=O)[O-])ccc1OCc1ccccc1,-22%,-9%,.,6,6,-6
Cc1ccnc2c(Cl)cccc12,1%,?,.,.,.,.
O=C(O)c1cccc(N2C(=O)c3cccnc3C2=O)c1,-3%,0%,1%,4,0,-1
CCCCOC(=O)CSc1nc2c(c(=O)[nH]c(=O)n2C)n1C/C=C(\C)Cl,16µM*,?,1%,-2,20,3
CCCNC(=O)C1(C)CCN(Cc2cc(-c3ccccc3)on2)C1 (centres undefined),15µM*,?,.,7,-2,-13
O=C(OCC(=O)N1CCN(S(=O)(=O)c2ccc(Cl)cc2)CC1)C1CC1,11%,-20%,3%,0,21,10
COC(=O)c1cccc(NC(=O)NC(=O)c2ccccc2Cl)c1,-13%,-5%,-2%,1,-14,10
CCOC(=O)c1c(C)[nH]c(C(=O)OC(C(=O)N(C)C)c2ccccc2)c1C (centres undefined),10µM*,10µM*,.,.,.,.
CCN(CC)CCOC(=O)C(Cc1ccco1)Cc1cccc2ccccc12 (centres undefined),?,?,.,-19,-57*,-22
COC(=O)[C@@]1(Cc2ccc(F)cc2)[C@H]2c3cc(C(=O)N(C)C)n(CCc4ccc(OC)c(Br)c4)c3C[C@H]2CN1C(=O)c1ccccc1,9.2µM*,10µM*,3%,-8,0,-1
CC(=O)Nc1sc(C)c(C)c1C(=O)OCC(=O)Nc1cccc(C)c1,16µM*,16µM*,1%,-3,-59*,2
COC(C[C@@H]1O[C@H]1[C@H](O)COCc1ccccc1)OC,0%,-6%,2%,1,14,-2
COc1ccc(Cn2c(CCC(=O)N3CCN(c4ccccn4)CC3)nc3ncccc3c2=O)cc1,-9%,-22%,3%,2,-10,-1

# Screening data: PubChem, National Center for Advancing Translational Sciences (NCATS)
